# Reference: PubChem BioAssay AID686978 (National Center for Advancing Translational Sciences (NCATS), 2013)
# The campaign covered roughly 420,000 compounds. About 64,000 (15%) were called active. Roughly 27% stayed inconclusive and do not appear here. Calls follow the shape of the dose curve; as a rule, active = well fitted inhibition curve with a large enough effect; inconclusive = small, poorly fitted or top-dose-only effect; inactive = flat fitted curve, though single readings scatter. A selection follows.
# Experiment: qHTS for Inhibitors of human tyrosyl-DNA phosphodiesterase 1 (TDP1): qHTS in cells in absence of CPT; also: nearly all actives have a fitted effect of over 55% in size
# Settings: DT40 Tdp1-/- hTDP1 cells, no CPT, ATP luminescence, 48 h; activity change, negative = growth inhibition: at 46.2 µM (top of the series)
# In short: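 Growth kinetics read by CellTiter-Glo luminescence after ≥48 hr at 37 °C. Cells: DT40 Tdp1-/- stably carrying human TDP1, 400 per well, compound exposure in the absence of CPT (DMSO vehicle).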
# % is scaled to controls: 0 for no effect and ±100 for the full control effect; potency is read from the fitted curve at half-maximal effect.
Compound,"activity change, negative = growth inhibition",Potency
Cn1c(CNC(=O)c2ccco2)nnc1SCC(=O)N1CCN(c2ccccc2)CC1,0.952% (inactive),
COC(=O)c1sccc1NC(=O)CCC1CCCC1,-16.7% (inactive),
O=S(=O)(/C=C/c1ccccc1)NCCc1ccccn1,1.82% (inactive),
C=CCNC(=S)NNC(=O)COc1c(Cl)cc(Cl)cc1Cl,-26.5% (inactive),
COc1cccc(/C=C/c2ccc3ccccc3n2)c1OC(C)=O,,16.4 µM (active)
COc1ccc(S(=O)(=O)NCC2CCCN(C(=O)c3occc3C)C2)cc1 (stereo not drawn),4.89% (inactive),
O=C(COC(=O)CCc1ccc(S(=O)(=O)N2CCOCC2)cc1)Nc1cccc(Cl)c1,5.37% (inactive),
CCCCCNC(=O)Cc1ccc(OC)cc1,-23% (inactive),
COCCNC(=O)c1ccc2c(c1)ncn2-c1ccc(C)c(Cl)c1,,14.6 µM (active)
CC(=O)Nc1ccc(NC(=O)c2ccc3c(c2)C(=O)N(c2ccccc2C)C3=O)cc1,5.82% (inactive),
CC1(c2ccc3ccccc3c2)NC(=O)NC1=O (stereo not drawn),-3.58% (inactive),
CCCNC(=O)CN(Cc1ccccc1F)S(=O)(=O)c1ccc(C)cc1,-16.3% (inactive),
Cc1ccc(C(CNC(=O)Nc2ccccc2)N2CCN(C)CC2)cc1 (stereo not drawn),24.7% (inactive),
Cc1ccc(F)cc1NC(=O)c1cccc(N(C)C)c1,-1.61% (inactive),
C#CCOCCOCCOCCNc1nc(N2CCN(C(=O)C([C@@H](C)CC)n3cc(C(N)COC(=O)C(F)(F)F)nn3)CC2)nc(N2CCN(C(=O)[C@H](Cc3ccc(O)cc3)n3cc(C(N)[C@H](C)CC)nn3)CC2)n1 (stereo partly drawn),7.42% (inactive),
COc1ccc(-c2c(C)nn3c(N4CCC(C(=O)NCCC(C)C)CC4)cc(C)nc23)cc1OC,-14.3% (inactive),
COc1cccc2cc(C(=O)N3CCN(C(=O)c4ccccc4)CC3)c(=O)oc12,4.28% (inactive),
COCCN(C(=O)CSCc1ccc(C)cc1)c1c(N)n(CC(C)C)c(=O)[nH]c1=O,20.3% (inactive),
CCCCNC(=O)c1nc(C2CCN(S(=O)(=O)c3ccc(F)c(F)c3)CC2)oc1-c1cccc(C(F)(F)F)c1,2.36% (inactive),
C=CCn1c(COc2ccccc2F)nnc1SCC(=O)N1CC(=O)Nc2ccccc21,0.578% (inactive),
Cc1[nH]c(=O)c(C(=O)/C=C/c2ccccc2)c2c1CCCC2,,5.8 µM (active)
Brc1cccc[n+]1Cc1cccc(C[n+]2ccccc2Br)c1,,20 µM (active)

Compound,"activity change, negative = growth inhibition",Potency
COc1ccccc1C(=O)NC(=O)COC(=O)c1ccco1,-4.23% (inactive),
COc1cccc(/C=N/NC(=O)CNC(=O)c2ccc(S(=O)(=O)N3CCOCC3)cc2)c1OC,-23.8% (inactive),
O=C(Nc1cccc(-c2nc3ncccc3o2)c1)c1ccco1,-25.7% (inactive),
COc1ccc(CCNC(=O)c2cc(-c3ccc4c(c3)OCO4)on2)cc1OC,11.6% (inactive),
C[C@H]1CN([C@@H](C)CO)C(=O)CCCn2cc(nn2)CO[C@@H]1CN(C)S(=O)(=O)c1cccs1,-1.39% (inactive),
CCCCNC(=O)CSc1nc2cc3c(cc2c(=O)n1CCCCCC(=O)NCc1ccc2c(c1)OCO2)OCO3,-7% (inactive),
CCOC(=O)N1CCC(N2CCOc3ccc(CN4CCC(O)(c5cccnc5)CC4)cc3C2)CC1,-21.8% (inactive),
CCOC(=O)CNC(=O)CSc1nnc(-c2cccc(OC)c2)n1CC,-6.98% (inactive),
COC(=O)c1cc(CNC(=O)CC(C)c2ccccc2)ccc1OC (stereo not drawn),-11.8% (inactive),
O=C(N/N=C/c1ccc([N+](=O)[O-])cc1)C(=O)N1CCCC1,-23.1% (inactive),
Cc1cc(OCCCC(=O)NCCN2C(=O)S/C(=C\c3cccnc3)C2=O)ccc1Cl,,4.61 µM (active)
COCC1CCN(C(=O)CCc2nnc(C3(c4ccc(Cl)cc4)CCC3)o2)C1 (stereo not drawn),-15.1% (inactive),
CN(CCC(=O)Nc1cc(S(=O)(=O)N(C)C)ccc1Cl)CC(=O)Nc1ccc(F)cc1,-29.5% (inactive),
CCOC(=O)Cn1c(N)c(C(=O)OC)sc1=S,1.23% (inactive),
COc1cc(CNCc2ccc3c(c2)OCO3)c([N+](=O)[O-])cc1OC,-21.4% (inactive),
COc1ccc(C(=O)c2oc3ccccc3c2NC(=O)COc2cccc(C)c2)cc1,-5.81% (inactive),
COc1cc(OC)c2c(-c3cccc(-c4cccc(N)c4)c3)cc(=O)oc2c1,,4.61 µM (active)
CSCCC(Nc1nc2ccccc2s1)C(=O)O (stereo not drawn),-13.3% (inactive),
N=C1C(c2nc3ccccc3[nH]2)=C(O)CN1NC(=O)c1c[nH]c2ccccc12,-18.9% (inactive),
CCCN(CCC)S(=O)(=O)c1ccc(C(=O)N2CC3CCC(CC3)C2)cc1,,23.1 µM (active)
CCCc1c(C(=O)O)cnn1-c1ccc(Cl)cc1,-21.2% (inactive),
OCCC1CN(Cc2cccc(O)c2)CCN1CCc1ccccc1 (stereo not drawn),-27% (inactive),

Compound,"activity change, negative = growth inhibition",Potency
Cc1ccc(NC(=O)NC(=O)N(C2CCCCC2)S(=O)(=O)c2ccccc2)cc1,-29.9% (inactive),
O=C1CCN(CCCc2ccccc2)CCN1CCO,-1.55% (inactive),
Oc1ccc2ccc3cccc[n+]3c2c1,-17.9% (inactive),
Cn1c2c(c(=O)n(C)c1=O)C(c1cccc(F)c1)C(C#N)=C(N)O2 (stereo not drawn),0.646% (inactive),
CN1CCc2ccccc2C1Cc1ccccc1NC(=O)c1sc2ccccc2c1Cl (stereo not drawn),,6.51 µM (active)
COc1cccc(-c2nc3nc(C)cc(C)n3c2NC2CCCCC2)c1,,20.6 µM (active)
O=C(CSc1ccccc1F)NC1CCS(=O)(=O)C1 (stereo not drawn),4.81% (inactive),
Cc1cc(C(=O)Nc2c(C)n(C)n(-c3ccccc3)c2=O)cs1,-6.58% (inactive),
Cc1cc(C)cc(CN2CCc3nnc(C(NS(C)(=O)=O)C(C)C)n3CC2)c1 (stereo not drawn),-16.9% (inactive),
Cc1c(C(=O)N2CCCC2)c(S(=O)(=O)NCC(C)c2ccccc2)c(C)n1C (stereo not drawn),-3.35% (inactive),
O=C1/C(=C/c2cccs2)SC(=S)N1C1CCS(=O)(=O)C1 (stereo not drawn),,18.4 µM (active)
CC(C)NC(=S)N1CCN(S(C)(=O)=O)CC1,1.33% (inactive),
O=S(=O)(O)c1nc2ccccc2n1Cc1ccc(Cl)cc1,-10.9% (inactive),
COC(=O)c1c(C)cc(O)c(C)c1O,-27.8% (inactive),
Clc1ccc(C=NC23CN4CN(CN(C4)C2)C3)cc1,5.74% (inactive),
CCOC(=O)c1c(C)oc2cc(Sc3ccccc3)c(O)c(O)c12,,25.9 µM (active)
CC1CC(=NNC(=O)C2COc3ccccc3O2)CC(C)(C)C1 (stereo not drawn),-27.9% (inactive),
Cc1onc(-c2ccc(Cl)cc2)c1-c1ccnn1S(=O)(=O)c1ccc(Cl)cc1,,16.4 µM (active)
COc1cc(OC)cc(C(=O)NNC(=O)CNC(=O)c2ccc(Br)o2)c1,-1.82% (inactive),
NC(=O)C1(N2CCCCC2)CCN(C2CC(=O)N(Cc3ccc(N4CCCC4=O)cc3)C2=O)CC1 (stereo not drawn),-3.12% (inactive),
Cc1ccc(O)c(NC(=O)CCS(=O)(=O)c2nc(-c3ccc4c(c3)OCO4)cc(C(F)(F)F)n2)c1,,11.6 µM (active)
O=C(CSc1nc(Nc2ccccc2)nc(N2CCOCC2)n1)Nc1cc(Cl)ccc1O,,29.1 µM (active)

Compound,"activity change, negative = growth inhibition",Potency
Cc1cccc(N2CCN(C(=O)c3cc4c(=O)oc5ccccc5c4s3)CC2C)c1 (stereo not drawn),-36.4% (inactive),
Cc1ccc(-c2n[nH]c(=S)n2/N=C/c2cc3c(cc2[N+](=O)[O-])OCO3)cc1,-9.24% (inactive),
O=c1ccc2c(-c3ccccc3S(=O)(=O)O)c3ccc(O)c(O)c3oc-2c1O,,11.6 µM (active)
Cc1nn(-c2ccc(F)cc2)c(Cl)c1/C=C(/CCC(=O)O)c1nc2ccccc2s1,-22.9% (inactive),
CC1CCC2(CC1)NC(=O)N(CC(=O)c1cccn1C)C2=O (stereo not drawn),-2.88% (inactive),
COc1cc(/C=N/N=C(\N)c2nonc2N)cc(OC)c1OC,-1.42% (inactive),
CCN(CC(=O)NC(C)C)C(=O)CCNC(=O)c1ccc(Cl)cc1,-22.4% (inactive),
CCOc1ccc(CNC(=O)C2CCCN(c3nnc(C)c4c(C)n(-c5ccccc5)nc34)C2)cc1 (stereo not drawn),,18.4 µM (active)
NC(=O)CCC(NS(=O)(=O)c1ccc(Cl)cc1)C(=O)NCc1ccccc1Cl (stereo not drawn),-4.28% (inactive),
CC(C)C(=O)NCC(c1cccs1)S(=O)(=O)c1ccc(F)cc1 (stereo not drawn),11.1% (inactive),
CCOC(=O)c1cc2c(ccn2C)n1CC(=O)N1CCC(C)CC1,-8.97% (inactive),
CCOC(=O)c1ccc(NC(=O)c2csc3c2CCCCC3)cc1,,14.6 µM (active)
O=C(O)CCC(=O)N(Cc1cccs1)Cc1cccs1,-8.37% (inactive),
O=C(CCc1nc(CN2CCN(S(=O)(=O)c3ccc(F)cc3)CC2)no1)N1CCCCC1,-13.9% (inactive),
COc1ccc(S(=O)(=O)N2CCOC2CNC(=O)C(=O)NCc2ccncc2)cc1C (stereo not drawn),-5.53% (inactive),
CCCC(C)c1nnc(NC(=O)C2CC(=O)N(c3ccc(OCC)cc3)C2)s1 (stereo not drawn),-29.7% (inactive),
CCn1c(CNC(=O)c2cc(OC)c(OC)c(OC)c2)cc2cc(C)ccc21,,13 µM (active)
COc1cc(Br)cc2cc(S(=O)(=O)c3ccccc3)c(=O)oc12,-2.21% (inactive),
COC(=O)COc1cccc2c(=O)n(CC(=O)NCc3ccccc3)ccc12,,2.06 µM (active)
Cc1ccc(C(=O)NCC2CCCO2)o1 (stereo not drawn),13% (inactive),
O=C(Nc1ccc2c(c1)OCCO2)C1CCCC1,-24.7% (inactive),
Cn1c(SCC(=O)N/N=C/c2ccc(O)c(O)c2)nc2ccccc21,,18.4 µM (active)

Compound,"activity change, negative = growth inhibition",Potency
CCOc1ccccc1CNC(=O)c1cnc2c(-c3ccc(OCC)c(OCC)c3)c(C)nn2c1C,,11.6 µM (active)
CC(C)Oc1ccc(C(=O)Nc2cc(=O)n(C)c(=O)n2C)cc1,-16.5% (inactive),
CSc1nc2sc3c(c2c(=O)[nH]1)CCc1ccccc1-3,-1.5% (inactive),
COc1ccc(-c2nc3cnccn3c2NC2CCCCC2)cc1-c1cccc(Cl)c1,,25.9 µM (active)
NS(=O)(=O)c1ccc(N=Cc2ccc(Br)s2)cc1,-1.33% (inactive),
O=C(Cc1ccc(NC(=O)C2CCCN(C(=O)CCc3ccccc3)C2)cc1)Nc1ccc(C(=O)N2CCOCC2)cc1 (stereo not drawn),,18.4 µM (active)
CN1CCN(Cc2nc3cc(NC(=O)COc4ccc([N+](=O)[O-])cc4)ccc3n2C)CC1,17.7% (inactive),
COCC(=O)N(C)C[C@H]1Oc2cc(Br)ccc2S(=O)(=O)N([C@H](C)CO)C[C@H]1C,,inactive
COC(=O)c1[nH]c2ccccc2c1NS(=O)(=O)c1ccc(OC)cc1OC,1.01% (inactive),
Cc1ccc(OC(=O)c2ccccc2C(=O)OCC(F)(F)C(F)F)cc1,-4.89% (inactive),
COc1cc2c(cc1/C=C1/NC(=O)N(c3ccccc3)C1=O)OCO2,-17.6% (inactive),
O=C(C[n+]1cc(-c2ccc(Cl)c(Cl)c2)n2c1CCC2)c1cccs1,,18.4 µM (active)
Cc1csc(OCC(=O)Nc2ccc(C)c(C)c2)n1,-2.63% (inactive),
O=C(NCCN1CCOCC1)C1CCN(S(=O)(=O)c2ccccc2)CC1,-3.81% (inactive),
O=C(N/N=C/c1ccc(O)cc1)/C(=C/c1ccc([N+](=O)[O-])cc1)NC(=O)c1ccccc1,-11.1% (inactive),
COc1cc(-c2noc(-c3ccc(N4CCCC4)c([N+](=O)[O-])c3)n2)cc(OC)c1OC,-8.7% (inactive),
COC(=O)c1sccc1NC(=O)CC1C(=O)NCCN1C(=O)Nc1ccc(F)cc1F (stereo not drawn),-0.938% (inactive),
COC(=O)c1ccc(COc2cc([N+](=O)[O-])cc3cccnc23)cc1,10.4% (inactive),
Cc1oc(-c2ccccc2F)nc1CS(=O)(=O)CC(=O)NCCCN(C)C1CCCCC1,-9.36% (inactive),
C=C(C)C1CC=C(CO)CC1 (stereo not drawn),5.86% (inactive),
